# HEK293 tox – HEK 293 cell cytotoxicity; HEK 293 viability, ATP luminescence (CellTiter-Glo), 48-72 h; Potency, µM (series often up to 115 µM), usual class: inhibitors; actives 6.6% (n = 94,000); AID 1345083; also: nearly all actives have a fitted effect of over 60% in size
#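 250 HEK 293 cells/well; compound by pintool; incubated 48 or 72 hr at 37 degree Celsius; CellTiter-Glo added, 10 min RT, luminescence imaged.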
# 3T3 cytotox – NIH 3T3 cell cytotoxicity. NIH 3T3 viability, CellTiter-Glo ATP luminescence, 48-72 h. Potency, µM (titrated, usually from 96.7 µM), actives largely listed as inhibitors. actives 4.3% (n = 94,000). AID 1345082; also: nearly all actives have a fitted effect of over 55% in size
#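 Cytotoxicity was measured by CellTiter-Glo ATP luminescence after 48 or 72 h compound exposure at 37 °C. Mouse NIH 3T3 fibroblasts were seeded at 400 cells/well and dosed by 23 nL pin transfer.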
# FLuc inh – blocks purified firefly luciferase enzyme activity; actives 2.5% (n = 76,000); Potency, µM (top dose mostly 115 µM), most hits filed as inhibitors; AID 1347043; purified P. pyralis luciferase, luminescence, biochemical; also: nearly all actives have a fitted effect of over 65% in size
#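 Luminescence read by CCD imaging after purified firefly luciferase (10nM final) was added to substrate buffer holding 10uM D-luciferin and 10uM ATP, pH 7.5, pre-dosed with compound.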
# NPR1 antag – blocks ANP-stimulated signaling of human Npr1 receptor. P16066. HEK293 hNpr1 GloSensor cGMP, ANP-stimulated luminescence. Potency, µM (series often up to 46.3 µM), usual class: inhibitors. actives 1.6% (n = 76,000); calls by dose curve; also: nearly all actives have a fitted effect of over 60% in size
#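 HEK293 cells stably expressing human Npr1 and cGMP GloSensor pGS-40F, loaded 2 h with 2% GloSensor reagent, given compound 30 min at room temperature. Luminescence read before and 20 min after 0.1 nM hNppA.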
# GPT2 inh – blocks human glutamate pyruvate transaminase 2; Potency, µM (series often up to 57.7 µM), actives largely listed as inhibitors; Q8TD30; Recombinant GPT2, coupled pyruvate oxidase/HRP Amplex Red fluorescence; actives 0.25% (n = 100,000); also: nearly all actives have a fitted effect of over 60% in size
#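 Fluorescence of coupled pyruvate oxidase/HRP/Amplex Red system (50uM Amplex, 30 min, dark) reports pyruvate formed by GPT2. Enzyme reaction: 10ng/uL GPT2, 2mM L-alanine, 250uM a-KG, 30 min room temperature, pH 7.5; 50uM AOA control.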
# A number is an active result; - = inactive; ? = inconclusive; . = not tested or not shown; [ ] = another dose, or the depositor's remark. Shown are actives, neighbours in structure and some others; about 10% of the full set was active somewhere. Unless noted, calls follow the shape of the dose curve; as a rule, active = well fitted curve in the direction sought with a large enough effect; inconclusive = small, poorly fitted or top-dose-only effect, or another doubt; inactive = no such curve, though single readings can be large; an effect the other way counts as inactive or inconclusive.
SMILES,HEK293 tox,3T3 cytotox,FLuc inh,NPR1 antag,GPT2 inh
O=C(CNC(=O)c1cccc(-c2ccc(C(F)(F)F)cc2)c1)NCc1ccccc1,?,?,.,.,-
O=C(Nc1cccc(F)c1)N1Cc2[nH]cnc2C[C@H]1c1nc(-c2ccc3c(c2)OCO3)no1,?,?,-,-,-
COc1ccc(NC(=O)[C@@H]2C[C@H](c3ccc(F)cc3)N(Cc3csc(C)n3)C2)c(C)c1,89µM,71µM,-,-,-
O=C(C1CCCN1C(=O)c1cccc(Cl)c1)N1CCC(N2CCOCC2=O)CC1 (stereo not drawn),-,-,.,.,-
O=C(Nc1ccc(F)cc1)N1CCN2C(=O)N(C3CCOCC3)C[C@H]2C1,-,-,-,-,-
COc1cccc(NC(=O)c2ccc3c(c2)C(O)CCCCCN3C)c1 (stereo not drawn),?,?,35µM,-,-
COC1CCOC2(CCN(C(=O)NCCc3ccccc3)CC2)C1 (stereo not drawn),-,-,28µM,-,-
COc1ccc(-c2[nH]nc3ncc(-c4cccc(F)c4)nc23)c(C)c1,?,?,-,-,-
O=C(Nc1cccc(F)c1)N1Cc2[nH]cnc2C[C@H]1c1nc(-c2ccc(Cl)cc2)no1,79µM,?,40µM,-,-
COc1ccccc1-c1ccc(CN2CCC(NC(=O)N(C)C)C2)cc1 (stereo not drawn),?,-,.,.,.
COc1ccccc1-c1ccc(CN2CCCCC2C(=O)N2CCN(Cc3ccccc3)CC2)cc1 (stereo not drawn),32µM,?,.,.,-
CC1=C[C@@H](CNCc2ccccn2)[C@H](C(C)C)C[C@H]1Cc1nnc(-c2ccccc2)o1,79µM,?,-,?,-
Cc1ccc2c(n1)N(C)[C@H](CO)CCN(Cc1ccc(OC(F)(F)F)cc1)C2,79µM,?,-,-,?
Cc1cc(OC2CN(C(=O)c3ccccn3)C2)ccc1F,79.4µM,?,?,-,-
COc1ccc(-c2cc(-c3ccncc3)c3cncn3c2)cc1,?,35µM,?,-,-
CCN1CCC(N[C@@H]2CC[C@@H]2NC(=O)CCCc2ccccc2)CC1,-,-,-,-,-
CCNC(=O)O[C@@H]1CO[C@H]2[C@@H]1OC[C@@H]2NCC1CCCCC1,-,-,-,-,-
CC(=O)Nc1cc(-c2cn(C)c(=O)n3cc(CN4CC[S+](=O)([O-])CC4)nc23)ccn1,-,100µM,-,-,-
Fc1ccccc1Nc1ccnc(N2CC3CCC(C2)N3CC(F)(F)F)n1,?,?,.,.,-
O=C(NC[C@H]1Cn2c(-c3cccc(Cl)c3)cnc2CO1)Nc1ccccc1,100µM,?,-,?,-
O=C(NCCCc1ccccc1)c1n[nH]c2c1CN(C(=O)c1cc(F)ccc1F)CC2,?,?,.,.,-
O=C(C1CCCC1)N1CCC2(CC1)NC(=O)N(c1ccccc1)N2,?,-,-,-,-
COCCNC(=O)[C@H]1C[C@H](Oc2ccccc2)CN1Cc1cccn1C,?,-,-,-,-
CCCCn1c(=O)c(C(=O)NCCc2ccccc2)nc2cccnc21,45µM,?,.,.,-
COc1ccc(CN2CC3(CCN(S(=O)(=O)c4ccccc4Cl)CC3)C2=O)cc1,?,?,-,-,-
SMILES,HEK293 tox,3T3 cytotox,FLuc inh,NPR1 antag,GPT2 inh
Clc1ccc(-c2cnc([C@@H]3COCCN3Cc3ccccc3)[nH]2)s1,100µM,79.4µM,-,?,-
Cc1noc(C)c1-c1cc2cc(CN(C)C)oc2c(Nc2cccc([S+](C)(=O)[O-])c2)n1,50µM,45µM,-,-,-
COc1ncc(CN2CCc3c(n(CCOc4ccccc4)n(-c4ccccc4)c3=O)C2)cn1,-,?,-,-,-
CC(C)(C)C(=O)N1CCC(c2nn(-c3ccccc3)c(=O)[nH]2)CC1,?,-,50.1µM,-,-
CCn1c2c(c(=O)n1-c1ccccc1)CCN(C(=O)C1CCC1)C2,-,?,-,-,-
O=C1NCN(Cc2ccc(Cl)cc2)C12CCN(Cc1ccc(OC(F)(F)F)cc1)CC2,?,?,-,-,?
O=C(CN1C(=O)NC2(CCOCC2)C1=O)Nc1ccc(F)cc1,-,-,-,-,-
CN(C)Cc1cn([C@H]2CO[C@H]3[C@@H]2OC[C@H]3OC(=O)Nc2ccc(C(C)(C)C)cc2)nn1,?,?,70.8µM,-,-
C#CCNC(=O)[C@@H]1Cc2cn(CC3CC3)c3cccc(c23)[C@H](CC(C)C)N1,71µM,45µM,-,-,-
COc1cccc(Nc2nc(-c3c(C)noc3C)cc3cc(CN(C)C)oc23)c1,45µM,45µM,-,-,-
COCc1nc(C2CCCN(C(=O)Cc3ccccc3C)C2)no1 (stereo not drawn),-,-,-,-,-
COc1ccc(S(=O)(=O)N2CCc3c(C(=O)NCCN(C)C)cccc32)cc1,?,?,?,-,-
Cc1cccc(OCCc2noc(C3CN(C4CCN(Cc5ccccc5)CC4)C3)n2)c1,?,-,-,?,-
COCc1cc(C[C@@H]2CC[C@H](O)[C@@H](CNCc3ccccc3OC)O2)no1,-,-,-,-,-
CC(=O)Nc1ccc(CN2CCC3(C2)C(=O)N(C)c2ccccc23)cc1 (stereo not drawn),-,-,-,-,-
CCOc1ccc(C(=O)NCCn2ccn3nc(-c4cc(C)ccc4C)cc3c2=O)cc1,?,-,-,-,-
COc1ccccc1CCC(=O)N1CCC2(CC1)NC(=O)N(c1cccc(F)c1)N2,?,?,-,-,?
OC[C@@H]1CN(C2CCCC2)C[C@H]1c1nc(-c2ccncc2)no1,-,-,25µM,-,-
CNc1cc(C2CC(NC(=O)NCCc3ccccc3F)C2)nc(N)n1 (stereo not drawn),-,-,-,-,-
CCCN1CCC(N2CCC(C(=O)Nc3cccc(-c4cccc(F)c4)c3)CC2)CC1,22µM,25µM,-,-,-
O=C(Cc1cccc(Cl)c1)N1CCC(C(=O)N2CCC(N3Cc4ccccc4C3=O)CC2)CC1,50µM,?,.,.,-
CCc1nc2c(=O)n(CC(=O)N3CCN(C4CCCCC4)CC3)nc(C)c2s1,-,-,-,-,-
CCCCOC(=O)NS(=O)(=O)c1sc(CC(C)C)cc1-c1ccc(Cn2ccnc2)cc1,.,.,.,.,-
O=C(NC[C@H]1Cn2c(-c3ccc4c(c3)OCO4)cnc2CO1)c1ccc2c(c1)OCO2,63µM,28µM,?,-,-
CCCn1c(C)cnc1CC1CCCN(C(=O)C2CCCC2)C1 (stereo not drawn),-,-,.,.,-

# Screening data deposited in PubChem by National Center for Advancing Translational Sciences (NCATS).
